# Experimental data reported in paper PMC7862700, “An all-to-all approach to the identification of sequence-specific readers for epigenetic DNA modifications on cytosine”.
# How the values were obtained:
# Experiment in all cases: DAPPL (digital affinity profiling via proximity ligation, sequencing); 10 mM Tris-HCl pH 7.5, 50 mM NaCl, 1 mM DTT, 4% glycerol, room temperature, 30 min; GST-TFs on glutathione beads, 16-mer random dsDNA library, 0.1% formaldehyde crosslink after washing; high values mean tight binding
# [1] = target: T1, FLI1 (Homo sapiens, UniProt Q01543 1-452); conditions: protein: recombinant; tags: N-terminal GST; dsDNA, one strand shown
# T1 sequence: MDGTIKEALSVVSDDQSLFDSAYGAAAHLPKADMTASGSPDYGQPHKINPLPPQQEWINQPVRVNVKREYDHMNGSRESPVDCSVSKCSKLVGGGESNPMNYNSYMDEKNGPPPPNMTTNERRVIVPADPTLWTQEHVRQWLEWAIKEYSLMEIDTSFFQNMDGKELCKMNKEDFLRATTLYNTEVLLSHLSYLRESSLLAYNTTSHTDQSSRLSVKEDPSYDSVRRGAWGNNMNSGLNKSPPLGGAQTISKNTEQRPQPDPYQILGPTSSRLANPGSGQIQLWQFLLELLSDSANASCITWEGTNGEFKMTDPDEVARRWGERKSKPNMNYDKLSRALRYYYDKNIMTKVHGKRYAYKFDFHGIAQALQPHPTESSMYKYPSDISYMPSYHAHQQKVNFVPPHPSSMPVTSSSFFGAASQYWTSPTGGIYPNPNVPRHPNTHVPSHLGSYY
# Outline: (§1)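 Pools of DNA-barcoded human transcription factors, expressed in yeast as GST fusions on glutathione beads and combined with a tag-only sample, were incubated with 200 nmole of a 16-mer random double-stranded DNA library. Incubation took 30 min at room temperature in Tris/NaCl/DTT/glycerol buffer and was followed by washing, 0.1% formaldehyde crosslinking, proximity ligation (BsaI/T4 ligase, 1 h, 37 °C), PCR amplification and sequencing on an Illumina NextSeq500. Binding signal is the ratio of a hexamer's read frequency for a factor to its frequency for the tag-only sample.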
# [2] = target: T2, ELK1 (Homo sapiens, UniProt P19419 1-428); conditions: protein: recombinant; tags: N-terminal GST; dsDNA, one strand shown
# T2 sequence: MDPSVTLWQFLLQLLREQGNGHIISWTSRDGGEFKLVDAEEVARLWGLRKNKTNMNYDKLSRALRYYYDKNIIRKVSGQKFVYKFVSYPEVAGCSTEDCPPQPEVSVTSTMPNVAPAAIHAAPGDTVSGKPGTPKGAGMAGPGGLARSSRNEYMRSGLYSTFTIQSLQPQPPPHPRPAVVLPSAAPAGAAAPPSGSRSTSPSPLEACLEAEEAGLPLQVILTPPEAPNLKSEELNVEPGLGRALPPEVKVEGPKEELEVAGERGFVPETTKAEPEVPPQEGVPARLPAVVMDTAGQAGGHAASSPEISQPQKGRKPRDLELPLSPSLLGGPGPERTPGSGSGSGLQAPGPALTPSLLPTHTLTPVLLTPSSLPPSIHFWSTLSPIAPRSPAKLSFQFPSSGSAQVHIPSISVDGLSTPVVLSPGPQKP
# Outline: as §1
# [3] = target: T3, GABPA (Homo sapiens, UniProt Q06546 1-454); conditions: protein: recombinant; tags: N-terminal GST; dsDNA, one strand shown
# T3 sequence: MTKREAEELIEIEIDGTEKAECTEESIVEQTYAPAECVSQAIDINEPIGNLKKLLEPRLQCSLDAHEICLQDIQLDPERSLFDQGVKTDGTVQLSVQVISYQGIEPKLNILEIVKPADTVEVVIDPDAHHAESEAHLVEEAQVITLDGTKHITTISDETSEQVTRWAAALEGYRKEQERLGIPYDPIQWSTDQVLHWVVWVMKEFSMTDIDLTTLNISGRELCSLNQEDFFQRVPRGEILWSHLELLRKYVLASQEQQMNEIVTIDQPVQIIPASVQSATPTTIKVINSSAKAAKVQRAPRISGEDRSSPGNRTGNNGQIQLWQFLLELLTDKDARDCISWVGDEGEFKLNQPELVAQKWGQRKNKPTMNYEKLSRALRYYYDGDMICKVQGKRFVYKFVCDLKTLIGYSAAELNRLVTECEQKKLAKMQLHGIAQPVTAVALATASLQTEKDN
# Outline: as §1
# [4] = target: T4, ERG (Homo sapiens, UniProt P11308 1-479); conditions: protein: recombinant; tags: N-terminal GST; dsDNA, one strand shown
# T4 sequence: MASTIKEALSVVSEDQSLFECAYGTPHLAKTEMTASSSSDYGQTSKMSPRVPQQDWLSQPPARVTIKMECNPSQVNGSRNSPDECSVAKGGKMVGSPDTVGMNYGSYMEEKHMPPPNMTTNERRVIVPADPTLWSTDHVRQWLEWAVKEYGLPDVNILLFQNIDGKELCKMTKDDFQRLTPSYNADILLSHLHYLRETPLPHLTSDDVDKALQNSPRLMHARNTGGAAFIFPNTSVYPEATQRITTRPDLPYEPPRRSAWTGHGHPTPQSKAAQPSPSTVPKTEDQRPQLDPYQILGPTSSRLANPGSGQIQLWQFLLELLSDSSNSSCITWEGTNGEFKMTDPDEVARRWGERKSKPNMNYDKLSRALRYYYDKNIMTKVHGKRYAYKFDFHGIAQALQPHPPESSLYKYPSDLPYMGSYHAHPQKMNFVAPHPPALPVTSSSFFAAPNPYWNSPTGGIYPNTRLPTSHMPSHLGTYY
# Outline: as §1
# [5] = target: ELF1 (Homo sapiens, UniProt P32519 1-619); conditions: protein: recombinant; tags: N-terminal GST; dsDNA, one strand shown
# Outline: as §1
# [6] = target: T5, EHF (Homo sapiens, UniProt Q9NZC4 1-300); conditions: protein: recombinant; tags: N-terminal GST; dsDNA, one strand shown
# T5 sequence: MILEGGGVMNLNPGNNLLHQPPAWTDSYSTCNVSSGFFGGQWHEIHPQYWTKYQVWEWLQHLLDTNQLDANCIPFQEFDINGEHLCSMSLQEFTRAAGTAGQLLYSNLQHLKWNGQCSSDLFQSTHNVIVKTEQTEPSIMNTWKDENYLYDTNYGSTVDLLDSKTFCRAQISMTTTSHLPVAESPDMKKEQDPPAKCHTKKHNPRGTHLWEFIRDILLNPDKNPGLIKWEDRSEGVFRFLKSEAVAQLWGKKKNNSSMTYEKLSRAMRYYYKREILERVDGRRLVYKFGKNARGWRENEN
# Outline: as §1
# [7] = target: SPI1 (Homo sapiens, UniProt P17947 1-270); conditions: protein: recombinant; tags: N-terminal GST; dsDNA, one strand shown
# Outline: as §1
# [8] = target: SPIB (Homo sapiens, UniProt Q01892 1-262); conditions: protein: recombinant; tags: N-terminal GST; dsDNA, one strand shown
# Outline: as §1
# [9] = target: T6, FEV (Homo sapiens, UniProt Q99581 1-238); conditions: protein: recombinant; tags: N-terminal GST; dsDNA, one strand shown
# T6 sequence: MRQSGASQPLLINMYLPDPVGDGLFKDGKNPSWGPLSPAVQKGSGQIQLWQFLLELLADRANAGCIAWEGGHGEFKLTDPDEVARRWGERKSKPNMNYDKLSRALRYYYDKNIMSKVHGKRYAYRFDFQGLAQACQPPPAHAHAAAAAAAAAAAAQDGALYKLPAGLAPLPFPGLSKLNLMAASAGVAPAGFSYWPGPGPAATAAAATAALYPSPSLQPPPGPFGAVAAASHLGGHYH
# Outline: as §1
# [10] = target: ETV5 (Homo sapiens, UniProt P41161 1-510); conditions: protein: recombinant; tags: N-terminal GST; dsDNA, one strand shown
# Outline: as §1
# [11] = target: HSF1 (Homo sapiens, UniProt Q00613 1-529); conditions: protein: recombinant; tags: N-terminal GST; chain copies: 3; dsDNA, one strand shown
# Outline: as §1
# [12] = target: T7, SPIC (Homo sapiens, UniProt Q8N5J4 1-248); conditions: protein: recombinant; tags: N-terminal GST; dsDNA, one strand shown
# T7 sequence: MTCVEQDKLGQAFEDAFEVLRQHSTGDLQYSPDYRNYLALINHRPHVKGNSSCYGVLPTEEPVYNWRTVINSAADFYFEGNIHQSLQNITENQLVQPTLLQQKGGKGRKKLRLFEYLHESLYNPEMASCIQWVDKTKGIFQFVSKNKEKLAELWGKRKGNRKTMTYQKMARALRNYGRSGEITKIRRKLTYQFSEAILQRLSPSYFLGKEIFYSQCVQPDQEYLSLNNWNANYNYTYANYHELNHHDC
# Outline: as §1
# [13] = target: ELF4 (Homo sapiens, UniProt Q99607 1-663); conditions: protein: recombinant; tags: N-terminal GST; dsDNA, one strand shown
# Outline: as §1
# [14] = target: T8, ELK4 (Homo sapiens, UniProt P28324-2 1-405); conditions: protein: recombinant; tags: N-terminal GST; dsDNA, one strand shown
# T8 sequence: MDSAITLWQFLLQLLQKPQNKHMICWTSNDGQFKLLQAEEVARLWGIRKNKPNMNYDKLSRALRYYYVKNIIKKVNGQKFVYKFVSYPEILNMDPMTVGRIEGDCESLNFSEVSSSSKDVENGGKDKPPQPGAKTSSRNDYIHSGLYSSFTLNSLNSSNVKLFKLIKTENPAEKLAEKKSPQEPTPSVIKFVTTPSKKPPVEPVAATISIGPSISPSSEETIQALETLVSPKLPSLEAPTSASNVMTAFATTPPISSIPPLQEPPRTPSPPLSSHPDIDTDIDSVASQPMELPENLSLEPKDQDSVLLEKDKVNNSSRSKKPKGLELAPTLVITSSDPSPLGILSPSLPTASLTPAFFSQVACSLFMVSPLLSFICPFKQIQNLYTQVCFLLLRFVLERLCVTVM
# Outline: as §1
# [15] = target: T9, ETV2 (Homo sapiens, UniProt O00321 1-342); conditions: protein: recombinant; tags: N-terminal GST; dsDNA, one strand shown
# T9 sequence: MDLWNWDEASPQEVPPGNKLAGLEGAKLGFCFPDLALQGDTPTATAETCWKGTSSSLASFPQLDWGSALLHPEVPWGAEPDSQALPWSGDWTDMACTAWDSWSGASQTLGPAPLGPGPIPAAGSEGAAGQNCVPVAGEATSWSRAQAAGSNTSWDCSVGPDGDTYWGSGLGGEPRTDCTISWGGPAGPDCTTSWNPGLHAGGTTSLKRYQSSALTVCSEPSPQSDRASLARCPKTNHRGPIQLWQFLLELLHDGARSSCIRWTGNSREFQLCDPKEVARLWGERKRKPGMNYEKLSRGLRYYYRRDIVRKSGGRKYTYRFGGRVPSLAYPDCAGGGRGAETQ
# Outline: as §1
# [16] = target: T10, ELF3 (Homo sapiens, UniProt P78545 1-371); conditions: protein: recombinant; tags: N-terminal GST; dsDNA, one strand shown
# T10 sequence: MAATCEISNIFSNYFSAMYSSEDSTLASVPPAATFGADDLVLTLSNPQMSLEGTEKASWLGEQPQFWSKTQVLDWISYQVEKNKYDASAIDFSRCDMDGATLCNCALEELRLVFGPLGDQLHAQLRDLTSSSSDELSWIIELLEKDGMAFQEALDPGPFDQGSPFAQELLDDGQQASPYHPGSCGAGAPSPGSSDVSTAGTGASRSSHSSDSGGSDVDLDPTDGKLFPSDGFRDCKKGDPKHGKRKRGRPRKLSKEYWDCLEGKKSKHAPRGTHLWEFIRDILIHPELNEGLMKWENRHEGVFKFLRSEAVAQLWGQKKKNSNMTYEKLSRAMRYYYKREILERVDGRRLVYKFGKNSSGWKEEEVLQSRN
# Outline: as §1
# [17] = target: CRX (Homo sapiens, UniProt O43186 1-299); conditions: protein: recombinant; tags: N-terminal GST; dsDNA, one strand shown
# Outline: as §1
# [18] = target: ETV1 (Homo sapiens, UniProt P50549 1-477); conditions: protein: recombinant; tags: N-terminal GST; dsDNA, one strand shown
# Outline: as §1
# Sequence of ETV5 (P41161 whole entry): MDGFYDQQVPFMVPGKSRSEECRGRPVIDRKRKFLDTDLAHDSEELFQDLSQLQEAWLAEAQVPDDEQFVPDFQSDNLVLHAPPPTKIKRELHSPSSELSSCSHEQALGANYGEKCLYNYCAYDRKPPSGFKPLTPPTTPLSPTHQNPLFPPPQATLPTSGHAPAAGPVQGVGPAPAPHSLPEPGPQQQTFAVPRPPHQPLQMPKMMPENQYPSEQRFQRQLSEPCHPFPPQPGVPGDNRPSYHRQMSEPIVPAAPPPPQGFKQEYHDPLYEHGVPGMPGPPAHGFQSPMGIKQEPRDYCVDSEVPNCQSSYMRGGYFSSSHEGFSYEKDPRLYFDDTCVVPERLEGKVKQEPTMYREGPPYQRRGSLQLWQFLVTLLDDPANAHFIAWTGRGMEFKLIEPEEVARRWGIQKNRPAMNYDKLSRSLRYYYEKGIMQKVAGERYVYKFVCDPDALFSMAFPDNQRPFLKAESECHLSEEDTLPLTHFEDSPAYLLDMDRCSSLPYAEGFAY
# Sequence of ETV1 (P50549 whole entry): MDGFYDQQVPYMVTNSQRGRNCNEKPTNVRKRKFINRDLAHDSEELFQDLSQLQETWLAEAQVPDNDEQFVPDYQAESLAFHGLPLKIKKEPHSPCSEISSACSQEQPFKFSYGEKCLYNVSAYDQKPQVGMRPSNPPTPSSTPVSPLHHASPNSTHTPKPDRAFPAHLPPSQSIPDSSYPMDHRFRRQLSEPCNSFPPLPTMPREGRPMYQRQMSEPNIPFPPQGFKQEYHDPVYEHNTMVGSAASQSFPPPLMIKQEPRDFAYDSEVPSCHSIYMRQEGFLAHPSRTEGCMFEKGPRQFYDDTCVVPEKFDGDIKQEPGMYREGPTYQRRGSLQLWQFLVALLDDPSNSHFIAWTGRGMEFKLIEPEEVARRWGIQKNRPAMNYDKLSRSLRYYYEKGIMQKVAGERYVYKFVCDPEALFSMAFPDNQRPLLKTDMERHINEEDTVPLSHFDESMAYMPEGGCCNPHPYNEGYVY
# Sequence of CRX (O43186 whole entry): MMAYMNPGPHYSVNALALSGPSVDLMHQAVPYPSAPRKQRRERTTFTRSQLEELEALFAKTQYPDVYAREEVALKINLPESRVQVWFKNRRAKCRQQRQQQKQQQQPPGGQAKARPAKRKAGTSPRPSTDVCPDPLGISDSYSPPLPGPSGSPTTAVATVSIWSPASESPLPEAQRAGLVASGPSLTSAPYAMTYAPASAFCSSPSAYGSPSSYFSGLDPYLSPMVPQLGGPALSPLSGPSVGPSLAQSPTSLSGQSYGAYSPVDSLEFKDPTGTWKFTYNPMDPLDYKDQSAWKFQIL
# Sequence of HSF1 (Q00613 whole entry): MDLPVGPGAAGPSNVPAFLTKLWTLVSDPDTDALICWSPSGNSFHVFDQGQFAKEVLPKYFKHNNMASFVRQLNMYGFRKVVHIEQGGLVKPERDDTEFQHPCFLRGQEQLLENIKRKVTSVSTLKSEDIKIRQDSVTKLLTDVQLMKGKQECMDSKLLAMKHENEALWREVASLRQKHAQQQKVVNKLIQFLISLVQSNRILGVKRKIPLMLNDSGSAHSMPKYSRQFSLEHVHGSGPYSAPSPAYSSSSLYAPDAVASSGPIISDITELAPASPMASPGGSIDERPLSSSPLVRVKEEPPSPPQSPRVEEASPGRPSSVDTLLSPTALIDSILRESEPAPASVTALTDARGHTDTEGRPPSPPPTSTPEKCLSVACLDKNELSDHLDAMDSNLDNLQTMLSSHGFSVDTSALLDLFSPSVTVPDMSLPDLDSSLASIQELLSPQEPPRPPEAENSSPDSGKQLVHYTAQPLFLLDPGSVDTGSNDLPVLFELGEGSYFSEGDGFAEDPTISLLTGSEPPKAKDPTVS
# Sequence of ELF4 (Q99607 whole entry): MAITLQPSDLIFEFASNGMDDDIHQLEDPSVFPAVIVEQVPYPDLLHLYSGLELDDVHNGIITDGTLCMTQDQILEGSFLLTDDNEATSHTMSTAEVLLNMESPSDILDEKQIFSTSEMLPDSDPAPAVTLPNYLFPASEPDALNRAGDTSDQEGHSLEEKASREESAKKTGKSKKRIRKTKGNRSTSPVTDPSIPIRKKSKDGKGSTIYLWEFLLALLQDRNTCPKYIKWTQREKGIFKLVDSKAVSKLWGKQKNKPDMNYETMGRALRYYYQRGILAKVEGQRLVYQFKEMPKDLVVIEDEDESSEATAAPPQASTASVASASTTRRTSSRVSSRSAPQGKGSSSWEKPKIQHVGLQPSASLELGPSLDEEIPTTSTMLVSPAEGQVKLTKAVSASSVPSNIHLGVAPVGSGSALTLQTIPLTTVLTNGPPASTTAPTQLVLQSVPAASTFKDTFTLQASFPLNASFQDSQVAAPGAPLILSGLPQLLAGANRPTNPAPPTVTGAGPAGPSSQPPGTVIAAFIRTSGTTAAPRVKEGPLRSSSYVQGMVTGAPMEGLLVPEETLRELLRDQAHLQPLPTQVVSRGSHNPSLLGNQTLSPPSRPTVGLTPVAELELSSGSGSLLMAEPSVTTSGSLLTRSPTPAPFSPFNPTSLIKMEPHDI
# Sequence of SPIB (Q01892 whole entry): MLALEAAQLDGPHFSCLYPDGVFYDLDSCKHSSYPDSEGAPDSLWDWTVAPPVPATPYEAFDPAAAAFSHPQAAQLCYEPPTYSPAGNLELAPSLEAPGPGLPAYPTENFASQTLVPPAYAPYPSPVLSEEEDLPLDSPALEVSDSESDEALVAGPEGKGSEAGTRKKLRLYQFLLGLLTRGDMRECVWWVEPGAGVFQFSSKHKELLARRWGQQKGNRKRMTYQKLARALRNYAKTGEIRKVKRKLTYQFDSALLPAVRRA
# Sequence of ELF1 (P32519 whole entry): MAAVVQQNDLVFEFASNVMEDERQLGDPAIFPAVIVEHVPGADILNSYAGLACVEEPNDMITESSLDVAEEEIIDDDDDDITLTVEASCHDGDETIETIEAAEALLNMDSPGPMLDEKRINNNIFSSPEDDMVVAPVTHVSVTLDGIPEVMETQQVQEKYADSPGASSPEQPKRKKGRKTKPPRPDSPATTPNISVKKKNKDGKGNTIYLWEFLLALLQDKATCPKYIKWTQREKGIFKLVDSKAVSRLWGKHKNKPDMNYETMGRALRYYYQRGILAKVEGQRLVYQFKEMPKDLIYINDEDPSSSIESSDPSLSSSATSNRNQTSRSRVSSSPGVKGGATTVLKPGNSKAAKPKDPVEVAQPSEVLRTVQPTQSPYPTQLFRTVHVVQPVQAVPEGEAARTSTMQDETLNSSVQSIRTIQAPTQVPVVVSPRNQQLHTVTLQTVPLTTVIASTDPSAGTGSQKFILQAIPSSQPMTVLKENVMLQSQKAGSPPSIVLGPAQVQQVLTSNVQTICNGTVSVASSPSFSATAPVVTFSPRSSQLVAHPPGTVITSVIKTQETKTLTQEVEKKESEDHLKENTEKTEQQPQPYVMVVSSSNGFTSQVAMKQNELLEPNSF
sequence,measurement,setting,value
ATTAAG,binding signal,[1],"1.04 fold enrichment (6-mer frequency, TF over GST control)"
same,binding signal,[2],"1.07 fold enrichment (6-mer frequency, TF over GST control)"
same,binding signal,[3],"1.09 fold enrichment (6-mer frequency, TF over GST control)"
same,binding signal,[4],"1.01 fold enrichment (6-mer frequency, TF over GST control)"
same,binding signal,[5],"1.08 fold enrichment (6-mer frequency, TF over GST control)"
same,binding signal,[6],"1.04 fold enrichment (6-mer frequency, TF over GST control)"
same,binding signal,[7],"1.03 fold enrichment (6-mer frequency, TF over GST control)"
same,binding signal,[8],"1.06 fold enrichment (6-mer frequency, TF over GST control)"
same,binding signal,[9],"1.02 fold enrichment (6-mer frequency, TF over GST control)"
same,binding signal,[10],"1.01 fold enrichment (6-mer frequency, TF over GST control)"
same,binding signal,[11],"2 fold enrichment (6-mer frequency, TF over GST control)"
same,binding signal,[12],"1.04 fold enrichment (6-mer frequency, TF over GST control)"
same,binding signal,[13],"1.06 fold enrichment (6-mer frequency, TF over GST control)"
same,binding signal,[14],"1.04 fold enrichment (6-mer frequency, TF over GST control)"
same,binding signal,[15],"1.03 fold enrichment (6-mer frequency, TF over GST control)"
same,binding signal,[16],"1.14 fold enrichment (6-mer frequency, TF over GST control)"
same,binding signal,[17],"3.35 fold enrichment (6-mer frequency, TF over GST control)"
same,binding signal,[18],"1.03 fold enrichment (6-mer frequency, TF over GST control)"
